Screening data as filed in PubChem BioAssay.
Most compounds without a hit are left out; they make up all but 1.1% or so of the library.
SRC3 inh = inhibits human SRC3 coactivator; Q9Y6Q9; HEK293 GAL4-SRC3 luciferase reporter, luminescence; inhibition, % at 3.6 µM; 360,000 tested, 0.17% active; AID 588352;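 active = inhibition above a per-campaign cutoff, the mean of all compounds plus 3 SD, cut at about 60% in these data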;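 note: 0% = DMSO-treated cells and 100% = gossypol-treated cells at 36 µM; higher means less SRC3-driven luciferase light from the GAL4 reporter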
SRC1 inh = human NCOA1 inhibition; HEK293 GAL4-SRC1 luciferase reporter, luminescence; Q15788; inhibition, % at 3.6 µM; 360,000 tested, 0.12% active;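 active = inhibition above the campaign mean plus 3 SD, with each screening campaign given its own cutoff, cut at about 60% in these data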;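 note: 0% = DMSO treated cells and 100% = gossypol at 36 µM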
NR5A2 inv ag = NR5A2 inverse agonism in reporter assay | HEK293T StAR-luciferase reporter, LRH-1 transfected, 24 h | inhibition, % at 3.6 µM | 360,000 tested, 0.13% active;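 active = inhibition above the mean inhibition of all tested compounds plus 3 SD, cut at about 73% in these data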;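 note: 0% = DMSO wells and 100% = reporter-only cells lacking LRH-1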
Target sequence (O00482 whole entry, looked up): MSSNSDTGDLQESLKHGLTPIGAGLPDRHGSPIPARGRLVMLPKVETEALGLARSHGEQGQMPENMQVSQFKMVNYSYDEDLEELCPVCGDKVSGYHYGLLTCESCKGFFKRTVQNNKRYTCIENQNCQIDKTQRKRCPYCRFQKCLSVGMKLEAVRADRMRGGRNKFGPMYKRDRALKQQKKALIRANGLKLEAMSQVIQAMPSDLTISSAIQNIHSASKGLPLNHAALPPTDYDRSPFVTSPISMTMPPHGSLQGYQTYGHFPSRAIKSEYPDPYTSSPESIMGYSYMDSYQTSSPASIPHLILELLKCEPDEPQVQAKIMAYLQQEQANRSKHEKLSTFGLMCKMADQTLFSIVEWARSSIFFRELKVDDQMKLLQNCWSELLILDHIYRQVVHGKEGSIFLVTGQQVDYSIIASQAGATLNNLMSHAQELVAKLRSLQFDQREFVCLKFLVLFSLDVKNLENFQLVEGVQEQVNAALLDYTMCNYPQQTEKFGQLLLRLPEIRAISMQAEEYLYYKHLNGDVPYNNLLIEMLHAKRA
GalR3 antag = blocks the human galanin receptor 3; O60755; HEK293 GalR3-CNG cAMP membrane potential fluorescence; galR3 body fused to GalR1 C-terminus; inhibition, % at 3 µM; 360,000 tested, 0.44% active; AID 651719;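 active = inhibition above the screen-wide average plus 3 SD, cut at about 13% in these data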;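 note: forskolin and galanin both at EC90 stimulate the cells; cAMP rise reported by CNG channel membrane potential dye signal; 0% = forskolin plus galanin with DMSO and 100% = forskolin alone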
NR2F2 inh = inhibitors of human COUP-TFII (NR2F2); P24468; HEK293T NGFI-A luciferase reporter, luminescence; inhibition, % at 8.6 µM; 370,000 tested, 0.7% active;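 active = inhibition above a per-plate cutoff, mean inhibition of test wells between control levels plus 3 SD, cut at about 38% in these data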;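 note: cells cotransfected with COUP-TFII expression vector driving the NGFI-A reporter; 0% = median of COUP-TF2 test wells and 100% = reporter-only cells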
NCOA2 inhibitor = inhibits human steroid receptor coactivator 2. Q15596. HEK293 GAL4-SRC2 luciferase reporter, luminescence. inhibition, % at 9 µM. 370,000 tested, 0.17% active. AID 651957;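 active = inhibition above the mean inhibition of all tested compounds plus 3 SD, set per campaign, cut at about 52% in these data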;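 note: 0% = DMSO treated cells and 100% = cells given Gossypol at 36 µM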
GalR3 conf = confirmation of human galanin receptor 3 antagonists. 1,600 tested, 59% active. AID 652245. shares compounds with GalR3 antag. inhibition, % at 3 µM. HEK293 GalR3 CNG cAMP biosensor, membrane potential fluorescence; galR3 fused to GalR1 carboxy tail; challenged with forskolin and galanin at EC90;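 active = inhibition above the primary screen's cutoff, the mean inhibition of all screened compounds plus 3 SD, cut at about 13% in these data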;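 note: 0% = forskolin plus galanin and 100% = forskolin alone with DMSO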
CNG parental = acts as nonspecific agonist in parental HEK-CNG cells; HEK293-CNG parental cells, cAMP membrane potential fluorescence; normalised: DMSO wells 0%, forskolin wells 100%; 1,600 tested, 10% active; shares compounds with GalR3 antag; activation, % at 3 µM; in the data active = activation above about 1.3%
VP16 Luc counter = VP16 inhibition counter-screen for COUP-TFII; shares compounds with NR2F2 inh; HEK293 Gal4-VP16 luciferase reporter, luminescence; inhibition, % at 8.5 µM; 2,500 tested, 25% active; AID 687007; in the data active = inhibition above about 13%
NR2F2 inh conf = confirmation of human COUP-TFII (NR2F2) inhibitors; shares compounds with NR2F2 inh; HEK293 NGFI-A luciferase reporter, luminescence; inhibition, % at 8.5 µM; 2,500 tested, 45% active; AID 687008;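 active = mean inhibition over three repeats above a set limit taken from the earlier primary screen, cut at about 38% in these data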;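 note: 100% = cells given the luciferase reporter alone without the COUP-TF2 vector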
* = called active by the depositor; . = no result given.

SMILES | SRC3 inh | SRC1 inh | NR5A2 inv ag | GalR3 antag | NR2F2 inh | NCOA2 inhibitor | GalR3 conf | CNG parental | VP16 Luc counter | NR2F2 inh conf
C=CCc1cccc(CNc2cnc3ccccc3c2)c1O | -11.7 | 4.4 | 16.4 | 59.9* | 46.6* | 26.6 | 89.5* | -1.2 | -53.5 | 25.4
CCOc1ccc(S(=O)(=O)NCc2ccncc2)cc1 | 5.5 | 9.1 | 47.5 | 90.9* | 70.2* | 10.3 | 107.8* | -0.3 | 3.3 | 62.8*
COC(=O)[C@H](C(C)C)N1Cc2nnn(CC3CCCCC3)c2-c2cc(F)ccc2S1(=O)=O | . | . | . | . | 5.5 | -1.5 | . | . | . | .
COc1ccc(NS(=O)(=O)c2ccc(NC(=O)c3ccc(CN4CCOCC4)cc3)cc2)cc1 | -2.4 | 7.9 | 37.0 | 88.7* | 63.9* | 28.9 | 118.2* | -1.0 | -3.6 | 51.9*
Cc1ccsc1S(=O)(=O)n1c(CN2CCOCC2)nc2ccccc21 | . | . | . | . | 13.0 | 8.9 | . | . | . | .
Oc1ccc2ccccc2c1CN1CCCCC1 | -4.9 | -18.7 | -8.9 | 14.3* | 44.8* | -9.0 | 17.4* | 0.3 | -3.8 | 2.8
O=C(Nc1cccc(S(=O)(=O)N2CCCC2)c1)c1ccco1 | -11.1 | 9.8 | 8.8 | -1.2 | -21.1 | -1.8 | . | . | . | .
O=C(COc1ccc(C(=O)c2ccccc2)cc1)Nc1cccnc1 | 3.8 | -1.4 | 38.2 | 97.4* | 65.5* | 19.2 | 108.1* | -0.4 | 5.7 | 60.2*
O=C(NC1CCN(Cc2ccccc2)CC1)c1ccc2c(c1)[nH]c(=O)n2Cc1ccc(F)cc1 | 20.3 | -8.2 | 18.8 | 54.6* | 64.4* | -1.2 | 59.4* | 0.6 | 2.8 | 34.0
COC(=O)[C@]12C[C@H](CC(=O)N3CCCCC3)C(=O)N(Cc3ccccc3)C1=C[C@H](C(C)(C)C)O[C@@H]2C | . | . | . | -1.2 | 11.0 | 13.1 | . | . | . | .
Cc1cc(S(=O)(=O)c2ccc(Cl)cc2)nc(S(=O)(=O)c2ccc(Cl)cc2)c1C#N | -11.1 | -114.4 | -6.6 | 16.5* | 44.7* | 15.2 | 11.2 | 0.3 | 55.8* | 62.1*
CCOC(=O)[C@@]12CN(C(=O)OC(C)(C)C)CC=C1N(Cc1ccc(OC)cc1)C(=O)[C@H]2CC(=O)NCCc1ccccc1OC | . | . | . | . | 1.1 | -11.7 | . | . | . | .
Cc1csc(NC(=O)CCc2c(C)nc3cc(-c4ccc(Cl)cc4)nn3c2C)n1 | -0.2 | 4.8 | 9.0 | 1.9 | 48.7* | 66.4* | . | . | -15.3 | 36.5
Cc1ccc(S(=O)(=O)NCc2ccncc2)cc1 | 28.0 | 0.7 | 46.8 | 22.5* | 56.9* | 23.6 | 74.0* | -0.3 | 3.8 | 40.3*
COc1ccc(Cn2c(NC(=O)c3ccccc3)nc(Cc3ccccc3)c2Cc2ccccc2)cc1 | . | . | . | . | -4.3 | -29.0 | . | . | . | .
CCN(CC)S(=O)(=O)c1ccc(NC(=O)c2ccc(OCC3CCCO3)cc2)cc1 (stereo unspecified) | -16.4 | 20.2 | 18.0 | 34.5* | 61.3* | 12.2 | 104.2* | -0.3 | 9.2 | 49.4*
S=C(NCCc1ccccc1)Nc1cccc2cnccc12 | 28.0 | 19.2 | 45.0 | 32.7* | 67.1* | 18.4 | 103.3* | -0.3 | 1.2 | 61.0*
COc1ccc(CN2CCN(C(=O)c3ccc(S(=O)(=O)N4CCCCCC4)cc3)CC2)cc1 | 21.4 | 24.9 | 26.9 | 26.5* | 62.6* | -33.8 | 90.4* | -0.6 | 3.0 | 48.1*
CN(C)S(=O)(=O)Oc1cccc(C(=O)Nc2ccc(Cl)cc2)c1 | -36.5 | -40.3 | -86.2 | 27.7* | 44.8* | -30.8 | 51.2* | -0.6 | -187.4 | -12.2
COC(=O)[C@]12C[C@H](CC(=O)N3CCCCC3)C(=O)N(Cc3cccc4ccccc34)C1=C[C@H](C1CCCC1)O[C@@H]2C | . | . | . | . | 0.9 | 2.2 | . | . | . | .
CS(=O)(=O)N(CC(=O)N1CCN(c2cccc(Cl)c2)CC1)C1CCCCC1 | 13.6 | -15.8 | 2.4 | -2.7 | -4.6 | 19.3 | . | . | . | .
O=C(CCCOc1ccccc1)Nc1cccnc1 | 5.7 | -4.5 | -13.5 | -5.0 | -11.3 | 2.5 | . | . | . | .
O=C(CSc1nnc(-c2cccnc2)s1)Nc1ccnc2ccccc12 | 36.3 | 25.9 | 51.0 | 90.5* | 65.3* | 40.6 | 118.7* | 0.0 | 7.0 | 62.4*
CC(C)CN1C(=O)[C@]2(CC(=O)N(C)C2c2ccccc2)c2cc(-n3cc(C4=CCCCC4)nn3)ccc21 (stereo partly specified) | . | . | . | . | 3.0 | 14.9 | . | . | . | .
COc1ccc(/C=C/S(=O)(=O)NC2CCCC2)c(CNC(=O)OC(C)(C)C)c1 | . | . | . | . | 3.5 | -3.7 | . | . | . | .
SMILES | SRC3 inh | SRC1 inh | NR5A2 inv ag | GalR3 antag | NR2F2 inh | NCOA2 inhibitor | GalR3 conf | CNG parental | VP16 Luc counter | NR2F2 inh conf
Cc1ccccc1CN1CCCCC(NC(=O)c2ccc(-c3ccccc3)cc2)C1=O (stereo unspecified) | . | . | . | . | 57.0* | 16.2 | . | . | -15.3 | 40.7*
Cc1noc(C)c1COC(=O)c1cccc(S(=O)(=O)N2CCCCCC2)c1 | 36.8 | 9.1 | 10.9 | 79.7* | 59.5* | 40.2 | 84.2* | -0.3 | 4.1 | 35.7
COc1ccc(S[C@]2(C(=O)N(C)C)CC(=O)N(S(=O)(=O)c3ccc(F)cc3)[C@@H]2c2ccc(OC)cc2)cc1 | . | . | . | . | 5.2 | 0.7 | . | . | . | .
C/C(=N\NC(=S)Nc1cccc(C)c1)c1ccccc1 | -29.6 | -39.7 | -2.2 | -0.3 | -3.0 | -9.4 | . | . | . | .
OC[C@H]1O[C@@H](n2cnc3c(Nc4ccccc4)ncnc32)[C@H](O)[C@@H]1O | -48.2 | -135.5 | -65.7 | 1.5 | -64.3 | -67.0 | . | . | . | .
CCCOc1ccc(CSc2nc3ccccc3[nH]2)cc1 | -43.2 | -29.3 | -45.0 | 86.2* | 38.0* | -6.8 | 108.1* | -1.1 | -194.4 | -33.6
O=C(Nc1ccncc1)c1cccc(S(=O)(=O)N2CCc3ccccc32)c1 | 16.5 | 26.4 | 33.8 | 75.5* | 60.8* | -3.8 | 46.2* | -0.5 | 0.0 | 44.8*
CCCCOc1ccc(C(=O)Nc2ccncc2)cc1 | 9.3 | -8.6 | 27.5 | 56.7* | 51.1* | -13.4 | 101.8* | -0.1 | -59.6 | 33.5
CC(=O)CC[C@H]1CC[C@]2(CCCN(Cc3nccn3C)C2)O1 | . | . | . | . | 7.9 | 8.6 | . | . | . | .
CN(c1ccc(C(=O)Nc2ccc(S(=O)(=O)N3CCCC3)cc2)cc1)S(C)(=O)=O | 25.2 | 5.3 | 28.6 | 93.5* | 46.7* | 30.5 | 95.4* | 0.0 | -3.5 | 11.0
Cn1cc(CNCc2ccc(OC(F)(F)F)cc2)c(-c2ccc3c(c2)OCCO3)n1 | 23.5 | -0.3 | 27.1 | 35.4* | 48.1* | 13.0 | 91.9* | 1.7* | 7.2 | 39.7*
Cc1ccc(-n2ncc3c2CCCC3NC(=O)c2ccoc2)cc1C (stereo unspecified) | 6.2 | -2.8 | 1.3 | -4.3 | -3.2 | -10.4 | . | . | . | .
